Rows were chosen to be rich in hits. Some 3.7% of all compounds tested hit in one or more screens of this group.
DRV1 agonist – GPR32 (DRV1) agonism, beta-arrestin recruitment; O75388; CHO-K1 GPR32 beta-arrestin PathHunter luminescence, 90 min; zero percent set by DMSO-only wells; activation, % at 76.9 µM; hit rate 2.5% among 48,000;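 active = activation of at least 60% and not above a set upper limit, about 1 call in 100 departs from these limits; inconclusive = activation of 40% to 60%, or above that upper limit; inactive = activation under 40%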
Target sequence (O75388 whole entry, looked up): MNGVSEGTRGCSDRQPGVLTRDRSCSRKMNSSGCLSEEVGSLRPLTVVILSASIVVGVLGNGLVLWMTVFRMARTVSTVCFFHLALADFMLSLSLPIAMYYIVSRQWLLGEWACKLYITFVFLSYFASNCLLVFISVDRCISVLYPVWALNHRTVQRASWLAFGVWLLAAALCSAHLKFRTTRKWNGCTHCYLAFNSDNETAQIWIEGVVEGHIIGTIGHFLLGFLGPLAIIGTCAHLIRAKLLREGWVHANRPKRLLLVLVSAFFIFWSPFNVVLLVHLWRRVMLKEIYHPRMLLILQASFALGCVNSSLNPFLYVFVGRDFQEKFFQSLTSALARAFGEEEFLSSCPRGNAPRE
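Readings come from a cell-based beta-arrestin complementation format: CHO-K1 GPR32 stable cells (2,500/well) treated 90 min with compounds, then beta-Gal substrate added for 1 h before chemiluminescence imaging.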
HTT promoter inh – inhibits huntingtin promoter activity; HEK293 HTT promoter firefly luciferase reporter, 24 h; hit rate 0.93% among 48,000; Potency, µM (titrated, usually from 57.5 µM), hits mostly inhibitors; note: nearly all actives have a fitted effect of over 50% in size
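Firefly luciferase signal from promoter-reporter HEK293 cells was scaled between vehicle (0%) and zero RLU (-100%). Compounds were tested at final concentrations of up to 57.5 uM over 24 h at 37 degrees C. PTC124 at 50 uM final served as control inhibitor.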
HTT-AS act – activates huntingtin-antisense promoter activity; HEK293 HTT-AS promoter firefly luciferase reporter, 24 h; response scale: percent change from vehicle, -100% = no light; Potency, µM (doses to about 57.5 µM), actives largely listed as activators; hit rate 0.24% among 48,000; AID 1508624; note: nearly all actives have a fitted effect of over 55% in size
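Quantitative HTS used concentration series of up to 57.5 uM final on HEK293 luciferase reporter cells, 24 h at 37 degrees C. Readout was Dual-Glo firefly luminescence.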
Numbers stand for hits; i = inactive; ? = inconclusive; nt = no result shown; ! = not active in a repeat; [ ] = dose if it differs, or a comment. Unless noted, calls come from the whole dose curve; as a rule, active = well fitted curve in the direction sought with a large enough effect; inconclusive = small, poorly fitted or top-dose-only effect, or another doubt; inactive = no such curve, though single readings can be large; an effect the other way counts as inactive or inconclusive.

SMILES | DRV1 agonist | HTT promoter inh | HTT-AS act
CCOc1cccc(NC(=O)C2CC(=O)N(C)C(=Nc3ccc(OC)cc3)S2)c1 (configuration not stated) | i | i | i
N[C@H](C(=O)O)[C@H](Cc1ccccc1)C(=O)O | i | nt | nt
CC(C)[C@@H]1CC[C@@H](C)C[C@@H]1P(=O)(c1ccccc1)c1ccccc1 | i | nt | nt
Nc1nc(N)c2nc(-c3cccc(O)c3)c(-c3cccc(O)c3)nc2n1 | nt | ? | i
CCN1CCN(CC(=O)Nc2ccc(-c3cccc4c(=O)cc(N5CCOCC5)oc34)c3sc4ccccc4c23)CC1 | nt | i | i
CCn1nnc2cc(C(=O)Nc3ccc(C)c(Cl)c3)ccc21 | i | i | ?
CCCCN1CC(c2nc3ccccc3n2CCCCOc2cccc(C)c2C)CC1=O (configuration not stated) | 109.2 | ? | i
CCOc1ccc(CCNC(=O)CN2CCN(Cc3ccc(Cl)cc3)C2=O)cc1OCC | i | ? | i
CCCCC(=O)N1CCN(c2nc3c(C)c(C)ccc3s2)CC1 | 69 | i | i
CNC1CCC(N(Cc2cccc(-c3ccncc3)c2)C(=O)c2sc3ccccc3c2Cl)CC1 (configuration not stated) | nt | i | i
COc1ccc(-n2c(=O)c3ccc(C(=O)NCc4ccc(C)cc4)cc3n(CC(=O)Nc3ccc(C)cc3)c2=O)cc1 | i | i | i
Cc1cc(NC(=O)CCNS(=O)(=O)c2ccc3c(c2)CCCC(=O)N3)ccc1Br | 100 | i | i
CCOc1ccc(NC(=O)CC2Nc3cccc4cccc(c34)NC2=O)cc1 (configuration not stated) | 83 | i | i
CCOc1ccc(OCC)c(NS(=O)(=O)c2ccc3c(c2)CCCN3C(C)=O)c1 | i | i | i
COC(=O)c1cc(NC(=O)CCc2c(C)nc3cc(-c4ccccc4)nn3c2C)cc(C(=O)OC)c1 | i | i | i
COc1cc(NC(=O)c2ccc(-c3ccc(Cl)cc3)o2)cc(OC)c1 | nt | ? | i
CSc1ccc(CCNC(=O)Cn2ncc3c(=O)oc4ccccc4c32)cc1 | 67 | i | i
Cc1ccc(Cl)cc1NC(=O)COC(=O)CC(C)(C)CC1=NS(=O)(=O)c2ccccc2N1 | ? | ? | i
COc1ccccc1-c1nnc(SCC(=O)c2ccc(Cl)cc2)n1-c1ccccc1 | 80 | ? | i
CCOC(=O)c1ccc(NC(=O)CN2C(=O)C(C)(C)c3ccccc32)cc1 | 109 | ? | i
OCCCn1c(-c2ccc(F)cc2)csc1=Nc1ccc(F)cc1 | i | ? | i
Cc1ccc(NC(=O)Cc2ccc(-n3c(C)nc4cccnc43)cc2)c(Cl)c1 | i | 8.9µM | i
CC1Cc2cc(S(=O)(=O)NCCc3ccc(Cl)cc3)ccc2N1C(=O)C1CCC1 (configuration not stated) | i | nt | nt
CN(C)c1ccc(CNc2nc(-c3ccco3)nn2S(=O)(=O)c2ccc(Cl)cc2)cc1 | i | i | ?
Cc1ccc(NC(=O)CN2C(=O)C3(SCC(=O)N3c3ccc(F)c(F)c3)c3ccccc32)c(C)c1 (configuration not stated) | i | i | ?
SMILES | DRV1 agonist | HTT promoter inh | HTT-AS act
CCOC(=O)c1ccc(NC(=O)CC2Nc3cc(C)c(C)cc3NC2=O)cc1 (configuration not stated) | i | 8.9µM | i
O=C(O)CCC1CCC(c2cc(F)ccc2F)(S(=O)(=O)c2ccc(Cl)cc2)CC1 (configuration not stated) | nt | i | i
CCc1ccccc1N(C)S(=O)(=O)c1ccc2[nH]cc(C(=O)NCCOC)c(=O)c2c1 | i | ? | i
COc1ccc(-c2onc(C)c2C)cc1S(=O)(=O)N1c2ccccc2CC1C (configuration not stated) | i | i | i
CCc1ccc(C(=O)NC2=NC(c3cc(OC)ccc3OC)CC(=O)N2)cc1 (configuration not stated) | i | i | i
CSc1nn(Cc2cccc(Cl)c2)c(N(C(C)=O)C(C)=O)c1S(=O)(=O)c1ccccc1 | 76 | ? | i
Cc1cccc(-c2nnc(SCCC(=O)O)o2)c1 | i | 0.25µM | i
O=C(O)CCn1cnc2onc(-c3ccccc3Cl)c2c1=O | i | i | i
CCNC(=O)N1CCN(CCCC(c2ccc(F)cc2)c2ccc(F)cc2)CC1 | 112.4! | i | i
COc1cc(NC(=O)CCCSc2nc(-c3ccco3)cc(C(F)(F)F)n2)cc(OC)c1OC | i | ? | i
CC1(C)C(N(O)C(=O)Nc2ccc(Cl)cc2)N(c2ccc(Cl)cc2)C(=O)N1CC(=O)NN=CC=Cc1ccc([N+](=O)[O-])o1 (configuration not stated) | nt | ? | i
COc1cc(NC(=O)c2cc(-c3cccc(OC)c3)n[nH]2)cc(OC)c1 | 81 | i | ?
Cc1nc2cc(-c3ccccc3)nn2c(C)c1CCC(=O)NCCc1ccccc1 | i | 7.08µM | i
Cc1cc(C)cc(OCC(=O)Nc2ccc(-c3nc4ccccc4s3)cc2)c1 | 72.2 | i | ?
CCc1c(C)nc2nc(-c3ccccc3)nn2c1NCc1ccc(C)cc1 | 72.2 | i | i
Clc1ccc(-n2c(Cc3ccccc3)nnc2SCc2nc(-c3cccs3)no2)cc1 | i | ? | i
COc1ccc(NC(=O)CN2C(=O)C(C)(C)c3ccccc32)cc1Cl | 103 | ? | i[11.5 µM]
COc1cccc(CC(=O)Nc2ccc(-c3nc4ccccc4s3)cc2)c1 | ? | i | ?
CC(C)(C)c1cc(C=O)cc(C(C)(C)C)c1O | i | i | i
CCOC(CN1C(=O)[C@](CC(=O)Nc2ccc(C)cc2)(NC(=O)Nc2ccc(C)cc2)c2ccccc21)OCC | nt | ? | i
Cc1ccc(-n2ncc3c(N(CCO)Cc4ccccc4)ncnc32)cc1 | i | i | ?
COc1cc(NC(=O)Cn2nc(C(F)(F)F)c3c2CCCC3)cc(OC)c1OC | i | 22µM | i
Nc1c(C(=O)NCc2ccc3c(c2)OCO3)nnn1CC(=O)Nc1ccc(Br)cc1 | 61.5 | i | i
COc1ccc(Cn2c(CCC(=O)Nc3ccc(C)cc3C)nc3cccnc32)cc1 | i | i | i
NC1(C(=O)N[C@@H](CCO)c2ccc(Cl)cc2)CCN(c2ncnc3[nH]ccc23)CC1 | nt | ? | i
SMILES | DRV1 agonist | HTT promoter inh | HTT-AS act
CC(=O)c1ccc(N2CCN(C(=O)Nc3cn(CC(C)C)c(=O)c4ccccc34)CC2)cc1 | i | i | i
CNC(=O)[C@H](Cc1ccccc1)NC(=O)[C@H](CC(C)C)[C@H](CSc1cccs1)C(=O)NO | nt | i | i
CC1=C(C(=O)Nc2cc(C)cc(C)c2)C2(CCCCC2)OC1=O | i | i | i
CC(C)C(=O)Nc1cccc(C2CN3CCSC3=N2)c1 (configuration not stated) | i | i | i
CCC(C(=O)NC1CCCCC1)n1nc(C)c2sc3ccccc3c2c1=O (configuration not stated) | i | i | i
O=C1OC(C(=O)Nc2ccc(Cl)c(C(F)(F)F)c2)Cc2ccccc21 (configuration not stated) | 80 | nt | nt
Cc1ccc(Cl)cc1-n1ncc2c(NCCc3ccccc3)ncnc21 | 101 | i | ?
CCc1ccc2[nH]cc(S(=O)(=O)c3ccc(C(C)C)cc3)c(=O)c2c1 | 65 | ? | i
Cc1cc(N2CCN(C)CC2)nc2ccc(NC(=O)Nc3ccccc3)cc12 | ? | i | ?

Bioassay records (PubChem BioAssay)
